Compound activity (PubChem)
Rows were chosen to be rich in hits. Some 4.6% of all compounds tested hit in one or more screens of this group.
SKKanGAS inh: S. pyogenes SKKanGAS growth inhibitors in kanamycin, primary screen, streptokinase expression inhibitor project, SKKanGAS strain, BacTiter-Glo luminescence; hit rate 1.3% among 300,000; AID 1662, 2009; 6 h; inhibition, % at 7.5 µM;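 active means mean replicate score, as percent of positive control median, at least 50; inconclusive means mean below 50 but one replicate at or above 50; inactive means mean and every replicate below 50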;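 further: strain carries kanamycin resistance gene driven by streptokinase promoter and grows in 40 µg/ml kanamycin; loss of luminescence reflects streptokinase promoter inhibition or plain growth inhibition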
TIM10 inh: growth inhibitors of isogenic TIM10 control yeast, primary screen, counter-screen for tim10-1 yeast inhibitor project, luminescence, uHTS | S. cerevisiae TIM10 strain growth, BacTiter-Glo luminescence, 24 h | inhibition, % at 10 µM | hit rate 1.4% among 330,000 | AID 463195, 2010;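 active means inhibition of 40% or more at the single tested concentration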;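 further: wild-type TIM10 isogenic control strain grown at permissive 25 °C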
PfHsp90 set2: growth inhibition of PfHsp90-expressing yeast, primary screen, antimalarial PfHsp90 inhibitor project, S. cerevisiae, BacTiter-Glo luminescence, single point, set 2. BacTiter-Glo ATP, 48 h; yeast lacking PDR1 and PDR3 efflux regulators. inhibition, % at 9.4 µM. hit rate 0.32% among 310,000;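 active means every replicate shows inhibition above about 80%, whatever the replicate mean, limit read from the data; inconclusive means mean inhibition reaches the set limit but some replicate falls short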
tim10-1 inh: growth inhibitors of tim10-1 mutant yeast, primary screen, luminescence, uHTS; inhibition, % at 20 µM; hit rate 2.2% among 330,000; S. cerevisiae tim10-1 ts strain growth, BacTiter-Glo, 24 h; AID 463190, 2010;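 active means inhibition of at least 40%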;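 further: mutant grown at 25 °C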
tim23-1 inh: growth inhibitors of tim23-1 mutant yeast, primary screen, luminescence, uHTS | S. cerevisiae tim23-1 growth, BacTiter-Glo luminescence, 24 h | inhibition, % at 20 µM | hit rate 1.3% among 330,000 | AID 463212, 2010;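 active means growth inhibition of the mutant yeast at or above 50%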;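 further: temperature-sensitive mutant grown at 25 °C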
V-ATPase pHluor: regulators of yeast V-ATPase proton pumping, primary screen, pHLuorin cytosolic pH fluorescence | hit rate 0.37% among 350,000 | S. cerevisiae | AID 504577, 2011 | response, % at 10 µM; in the data active means response mostly above about 7.3%, no sharp cut-off; inactive means mostly below about 5.4%; further: actives read high
tim23-1 conf: tim23-1 mutant yeast growth inhibitors, confirmation, luminescence, single concentration; AID 463218, 2010; inhibition, % at 20 µM; S. cerevisiae tim23-1 growth, BacTiter-Glo luminescence, 24 h; shares compounds with tim23-1 inh; hit rate 83% among 4,400;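 active means inhibition above about 39% in either of two replicate wells at 20 µM, limit read from the data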;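 further: temperature-sensitive tim23-1 mutant grown at 25 °C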
Large screens that a line does not name were inactive (follow-up assays come after a bar, where shown).

C=CCOCCN(CC)CC	none (no result: TIM10 inh, tim10-1 inh, tim23-1 inh)
CCOc1ccc(C(Nc2cccnc2)c2cc(Cl)c3cccnc3c2O)cc1 (stereo not drawn)	PfHsp90 set2 105.6, tim23-1 inh 55.5 (no result: SKKanGAS inh) | tim23-1 conf 68.7
O=C(CN1CCCCCC1)Nc1ccccc1C(=O)Nc1ccccc1	none
O=C(CCCN1C(=O)/C(=C/c2ccccc2)SC1=S)Nc1cccc(O)c1	tim23-1 inh 50.2 | tim23-1 conf 50.0
CCc1ccc(NC(=O)C(=O)NCC2CCCN2S(=O)(=O)c2cccs2)cc1 (stereo not drawn)	none (no result: PfHsp90 set2)
COc1ccccc1NC(=O)c1cccc(NC(=O)c2ccco2)c1	tim23-1 inh 57 | tim23-1 conf 45
CCN(CC)CCCNC(=O)c1ccc(S(=O)(=O)Nc2ccc(C)c(C)c2)cc1	none (no result: SKKanGAS inh)
C=C(C)Cn1c(=O)c2c(nc3n2CCCN3CCc2ccccc2)n(C)c1=O	none
Cc1ccc(-c2cc(-c3cccs3)[nH]n2)c(O)c1	tim23-1 inh 51.3 (no result: PfHsp90 set2) | tim23-1 conf inactive
O=C(/C=C/N1CCOCC1)c1ccc(-c2ccccc2)cc1	PfHsp90 set2 105.9, tim23-1 inh 51.8 | tim23-1 conf inactive
COc1ccc(/C=C2\SC(=Nc3ccccc3OC)NC2=O)cc1	tim23-1 inh 53.2 | tim23-1 conf 60.0
CCn1cc(Br)c(C(=O)Nc2ccc(Cl)cc2Cl)n1	tim23-1 inh 94.5 | tim23-1 conf inactive
O=C(CSc1nc2ccccc2o1)Nc1ccccc1N1CCOCC1	none
CC(C)(C#N)NC(=O)C1CCCN1S(=O)(=O)c1ccc2ccccc2c1 (stereo not drawn)	none
CN1CCN(C(c2ccc(Br)cc2)c2cc(Cl)c3cccnc3c2O)CC1 (stereo not drawn)	SKKanGAS inh 69.2, PfHsp90 set2 107.3, tim23-1 inh 65.6 | tim23-1 conf 77.2
O=C(NC1CCN(Cc2ccccc2)CC1)c1ccc2c(c1)[nH]c(=O)n2Cc1ccc(F)cc1	none
CC(C)=CCc1cc(-c2oc3cc(O)cc(O)c3c(=O)c2O)ccc1O	tim23-1 inh 51 (no result: PfHsp90 set2) | tim23-1 conf 51
Cc1cc(C)n(S(=O)(=O)c2ccc(Cl)cc2)n1	none
COC(=O)c1cc(NS(=O)(=O)c2ccc(C)c3ccccc23)ccc1N1CCOCC1	none
CC(C)(C)NC(=O)C(c1ccc(-c2ccccc2)cc1)N(C[C@H]1CC[C@@H]([C@@H]2CC[C@H](CO)O2)O1)C(=O)c1ccc(C(C)(C)C)cc1 (stereo partly drawn)	none (no result: SKKanGAS inh)
O=C(Nc1nc2ccccc2s1)C1CCCN1S(=O)(=O)c1ccc(Cl)cc1 (stereo not drawn)	tim23-1 inh 55 (no result: PfHsp90 set2) | tim23-1 conf 50
CCCCCOC(=O)Cc1c(C)nc(-c2ccccc2)[nH]c1=O	tim23-1 inh 53.7 | tim23-1 conf 51.9
CC(C)(C)c1ccc(O)c(N=Cc2cc(Br)ccc2O)c1	tim23-1 inh 68.7 | tim23-1 conf inactive
Cc1ccc2nc(-c3ccc(NC(=S)NC4CC(C)(C)NC(C)(C)C4)cc3)sc2c1	SKKanGAS inh 58.2, tim23-1 inh 70.3 | tim23-1 conf 66.9
CC1(C)CC(=O)C2=C(C1)OC(N)=C(C#N)C2C#Cc1ccccc1 (stereo not drawn)	none
COc1ccccc1CNC(=O)c1oc2ccc(S(=O)(=O)N3CCOCC3)cc2c1C	none
COc1ccccc1C1CC(=O)Oc2cc(C)c(Cl)c(C)c21 (stereo not drawn)	tim23-1 inh 52 (no result: SKKanGAS inh) | tim23-1 conf 41
NC(=S)NN=C1c2ccccc2-c2ccccc21	tim23-1 inh 57.2 | tim23-1 conf 46.0
CC(C)NC(=S)N/N=C/C1=CCC2CC1C2(C)C (stereo not drawn)	tim23-1 inh 56 | tim23-1 conf inactive
O=C(CCN1C(=O)C2CCCCC2C1=O)N1CCN(S(=O)(=O)c2c(F)cccc2F)CC1 (stereo not drawn)	none
Cc1ccc(Nc2nc3ccccc3s2)c(C)c1	tim23-1 inh 58 | tim23-1 conf 46
C=CCOC(=O)C1=C[C@H](c2coc3ccccc3c2=O)C[C@H](OCCCCO)O1	none
N#CCc1c(C#N)c(N)nc(N2CCCC(CO)C2)c1C#N (stereo not drawn)	none (no result: PfHsp90 set2)
Cc1cc(C)c(NC(=O)CS(=O)CC(=O)N2CCN(c3cccc(C)c3C)CC2)c(C)c1 (stereo not drawn)	tim23-1 inh 89.5 | tim23-1 conf inactive
CCOc1ccccc1C(=O)N1c2ccccc2Sc2ccccc21	tim23-1 inh 51 | tim23-1 conf 42
CCc1nc(N2CCN(C(=O)CCl)CC2)c2c3c(sc2n1)CC(C)CC3 (stereo not drawn)	tim23-1 inh 55.4 | tim23-1 conf inactive
O=C1C=C(c2cccc(Cl)c2O)C[C@@H](c2ccc3c(c2)OCO3)C1	tim23-1 inh 66.6 (no result: SKKanGAS inh) | tim23-1 conf 54.0
C#CCOCCOCCOCCNc1nc(N2CCN(C(=O)CCCCCCCCCCNC(=O)[C@H]([C@@H](C)CC)n3cc(CCCCN=C(N)N)nn3)CC2)nc(N2CCN(C(=O)CCCCCCCCCCNC(=O)[C@H](CCCCN)n3cc(C[C@@H](C)CC)nn3)CC2)n1	tim23-1 inh 52.1 (no result: SKKanGAS inh, PfHsp90 set2, V-ATPase pHluor) | tim23-1 conf 44.7
C(=N\Nc1nc2ccccc2s1)/c1ccccn1	SKKanGAS inh 75, tim23-1 inh 58 (no result: PfHsp90 set2) | tim23-1 conf 61
CCCCNC(=S)N/N=C/C1=CCC2CC1C2(C)C (stereo not drawn)	tim23-1 inh 53 | tim23-1 conf inactive
COc1ccc(-c2cc3nc4n(c(=O)c3s2)CCCCC4)cc1	none
N#Cc1ccc(C23OCCN2CCn2nc4ccccc4c23)cc1 (stereo not drawn)	none (no result: SKKanGAS inh)
COc1ccc2[nH]c3c(c2c1)CCNC3=O	none
COc1ccc(CNC(=O)COC(=O)/C=C/c2cccc(Br)c2)cc1OC	none
Oc1cccc(/C=N/n2c(C3CCCCC3)n[nH]c2=S)c1	none
Cc1ccc(C)c(Nc2nc(-c3cccnc3)cs2)c1	tim23-1 inh 50.5 | tim23-1 conf inactive
COc1ccc(C2CC(=O)Oc3cc(OC)ccc32)cc1 (stereo not drawn)	tim23-1 inh 50 (no result: SKKanGAS inh) | tim23-1 conf inactive
O=C1CCCCc2sc(Br)c([N+](=O)[O-])c2N1	none
CCC(=O)NC(C)c1cc(Cl)c2cccnc2c1O (stereo not drawn)	tim23-1 inh 55.5 (no result: SKKanGAS inh) | tim23-1 conf 57.7
Cc1ccc(S(=O)(=O)NN=C2CC3CCC2(C)C3(C)C)cc1 (stereo not drawn)	none (no result: SKKanGAS inh, TIM10 inh, tim10-1 inh, tim23-1 inh)
O=c1c(-c2ccccc2)c(-c2ccccc2)oc2cc(O)cc(O)c12	PfHsp90 set2 123, tim23-1 inh 55 | tim23-1 conf inactive
